Bioassay records deposited in PubChem BioAssay by SRMLSC.
Most compounds without a hit are left out; they make up all but 6.8% or so of the library.
Fluor 339 460: intrinsic fluorescence of library compounds, ex339/em460 – biochemical, MLSMR library, data from DPM-DC assay, artefact control, profiling panel; 65,000 tested, 5.5% active; AID 709; compound autofluorescence, ex339/em460 nm, NADH buffer; active compounds read high; 1 = no-compound wells, NADH background; fluorescence fold increase at 10 µM;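 active = at 10 µM, mean starting fluorescence two-fold or more over control wells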;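 also: signal is the first read of a kinetic run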
MK inhibit: S. pneumoniae mevalonate kinase inhibition. purified MK, PK/LDH-coupled NADH absorbance 340 nm. inhibition, % at 10 µM. 65,000 tested, 0.48% active. AID 555;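 active = ranked among the strongest by inhibition in the single 10 µM screen, a fixed top-ranked set picked for dose follow-up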
Abs 340nm: absorbance at 340 nm; fold change at 10 µM; 65,000 tested, under 10 active; compound absorbance at 340 nm, fold over control;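 active = at 10 µM dose, initial 340 nm absorbance at least 2 fold that of control wells; inactive = change under 2 fold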;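 also: initial absorbance extrapolated from kinetic A340 decline of NADH oxidation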
NADH coupling: inhibition of NAD/NADH coupling enzymes, library profiling; coupled PK/LDH NADH assays, four targets; 65,000 tested, 0.02% active; IC50, µM (doses to about 10 µM), for inactives: at the highest dose inhibition;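 active = single-dose screening hits from any of four coupled enzyme assays that gave an IC50 when retested across doses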;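 also: the DPM-DC format reads NADH fluorescence rather than 340 nm absorbance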
Spn DPM-DC inh: inhibitors of Streptococcus pneumoniae diphosphomevalonate decarboxylase; calls only at 10 µM; purified DPM-DC, PK/LDH coupled NADH fluorescence; AID 556; 65,000 tested, 0.49% active;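 active = the 320 compounds with the highest percent inhibition in the single-dose primary screen, excluding strongly autofluorescent ones, cut at about 32% in these data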;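 also: kinetic rate of NADH fluorescence loss reporting ADP formed by the decarboxylase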
Spn PMK inh: blocks S. pneumoniae phosphomevalonate kinase; AID 539; inhibition, % at 10 µM; 65,000 tested, 0.49% active; purified PMK, PK/LDH-coupled NADH absorbance 340 nm;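 active = top-ranked compounds by inhibition in the single 10 µM screen, taking a fixed number of the strongest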;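 also: 0% = full reaction with DMSO carrier and 100% = background rate without enzyme reaction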
Active calls of the source: *; i = inactive; x = no result shown; + = active, no number.

SMILES | Fluor 339 460 | MK inhibit | Abs 340nm | NADH coupling | Spn DPM-DC inh | Spn PMK inh
OCC#CCSc1nnc(-c2ccncc2)o1 | 1.13 | 11.0 | 1.03 | 8.0% | i | 12.0
Cc1nn(-c2ccccc2)c2sc(C(=O)N3CCCCC3)cc12 | 1.16 | 6.0 | 1.04 | 2.0% | i | 0.0
Cc1ccc(-c2cc3nc(C)cc(NCc4ccco4)n3n2)cc1 | 3.3* | 5.0 | 0.99 | 7.0% | i | 2.0
COCc1nc(-c2ccc(-c3ccc(C)cc3)nc2OC)no1 | 1.89 | 0.0 | 1.03 | 7.0% | i | 14.0
N/C(CCN1CCOCC1)=N/O | 1.07 | 52.0* | 1.08 | 36.0% | i | 36.0
COc1ccccc1-c1c(C)oc2c(CN3CCN(CCO)CC3)c(O)ccc2c1=O | 3.92* | 2.0 | 1.13 | 1.0% | x | 0.0
Cc1cc(N2CCCN(C)CC2)nc2cc(Cl)ccc12 | 1.58 | 0.0 | 1.12 | 1.0% | i | 1.0
COc1ccc(CN(Cc2cc3cc4c(cc3[nH]c2=O)OCO4)C(=O)NC2CCCCC2)cc1 | 2.49* | 12.0 | 1.01 | 7.0% | i | 0.0
CCCNC(=O)c1c(N)n(-c2cccc(OC)c2)c2nc3ccccc3nc12 | 3.82* | 12.0 | 1.03 | 10.0% | x | 7.0
Cc1ccc(OCCn2c(C)c(/C=N/n3cnnc3)c3ccccc32)cc1 | 0.98 | 9.0 | 1.11 | 15.0% | + | 0.0
CCC1c2ccc(C)n2CCN1C(=O)Nc1ccccc1C(=O)OC (centres undefined) | 2.53* | 6.0 | 1.03 | 11.0% | i | 16.0
CC1(C)Cc2c(C#N)c(NCCCO)nc(-c3ccccc3)c2CO1 | 2.09* | 7.0 | 1.08 | 7.0% | x | 6.0
Cc1ccc2[nH]c(=O)c3cc(C(=O)NCCN4CCN(C)CC4)sc3c2c1 | 2.43* | 7.0 | 1.02 | 5.0% | x | 21.0
CCOC(=O)C1=C(C)NC2=C(C(=O)CC(C)(C)C2)C1c1ccc(N(C)C)cc1 (centres undefined) | 1.16 | 0.0 | 1 | 4.0% | i | 0.0
CCN1C(=O)c2cccc3c(S(=O)(=O)NCCCN4CCOCC4)ccc1c23 | 3.89* | 6.0 | 1.06 | 15.0% | i | 20.0
COc1ccc(NC(=O)c2ccco2)cc1NC(=O)c1ccc(C)cc1 | 1.06 | 0.0 | 1.04 | 9.0% | i | 27.0*
O=C(NCCCN1CCCC1=O)c1cncc(Br)c1 | 1.03 | 9.0 | 0.97 | 2.0% | i | 5.0
COc1ccc(C(=O)c2oc3ccccc3c2N)cc1 | 1.49 | 10.0 | 1.08 | 9.0% | i | 0.0
O=C(c1ccco1)N1CCN(CC(O)COc2ccc3oc4ccccc4c3c2)CC1 (centres undefined) | 1.03 | 3.0 | 0.98 | 5.0% | i | 12.0
C1=C(c2ccc(-c3ccccc3)cc2)Nc2ncnn2C1c1ccco1 (centres undefined) | 3.85* | 8.0 | 1.08 | 9.0% | x | 10.0
Cc1ccc(Cc2c(C)nc3nc(SCC(=O)NCc4ccco4)nn3c2C)cc1 | 1.19 | 5.0 | 1.05 | 2.0% | i | 0.0
COc1ccc(NCc2nnc(SCC(=O)N3CCCc4ccccc43)n2C)cc1 | 1.03 | 2.0 | 1.05 | 7.0% | i | 18.0
CC(/C=N/n1cnnc1)=C\c1ccco1 | 0.92 | 16.0 | 1.27 | 3441µM* | + | 14.0
O=C(Nc1ccc(F)c(F)c1)c1cccnc1 | 1.05 | 13.0 | 1.01 | 6.0% | i | 6.0
Cc1oc2c(CN3CCCC3)c(O)ccc2c(=O)c1Oc1ccccc1Br | 3.85* | 10.0 | 1.14 | 6.0% | x | 2.0
SMILES | Fluor 339 460 | MK inhibit | Abs 340nm | NADH coupling | Spn DPM-DC inh | Spn PMK inh
COCc1cc(=O)[nH]c(Nc2nc(C)c3ccc(C)cc3n2)n1 | 1.02 | 0.0 | 1.02 | 10.0% | i | 28.0*
COC(=O)C1=C(C)NC(C)=C(C(=O)OC)C1c1cc2ccc(C)cc2[nH]c1=O | 2.25* | 5.0 | 1.08 | 8.0% | i | 6.0
CCOc1ccc(C2C=C(c3ccc(F)cc3)Nc3ncnn32)cc1 (centres undefined) | 2.48* | 0.0 | 1.02 | 2.0% | x | 0.0
COc1ccc(-c2c(C)oc3cc(O)cc(O)c3c2=O)cc1OC | 1.05 | 7.0 | 1.09 | 3.0% | i | 0.0
CCOC(=O)c1sc(NCCNc2nc(C)c(C(=O)OCC)s2)nc1C | 1.12 | 2.0 | 1.09 | 1.0% | i | 2.0
N#Cc1nc(-c2ccc(OCc3ccc(Cl)cc3)cc2)oc1N1CCOCC1 | 1.85 | 10.0 | 1.05 | 7.0% | i | 9.0
O=C(Nc1ccccc1C(=O)O)c1ncn[nH]1 | 1.08 | 0.0 | 1.06 | 0.0% | i | 0.0
Cc1cc(N2CCCCCC2)nc(-c2ccccc2O)n1 | 3.79* | 7.0 | 1.05 | 4.0% | x | 1.0
Cc1ccccc1Cn1cc(NC(=O)c2noc3c2CC(C(C)(C)C)CC3)cn1 (centres undefined) | 1.7 | 5.0 | 0.99 | 2.58µM* | i | 20.0
O=C(Nc1ccc(N2CCN(C(=O)c3ccc(Cl)cc3)CC2)cc1)c1ccc(Br)o1 | 1.04 | 7.0 | 1.05 | 5.0% | i | 7.0
Cc1cc(N2CCN(C(=O)c3ccco3)CC2)n2nc(-c3cccc(Cl)c3)cc2n1 | 0.7 | 8.0 | 1.01 | 15.0% | + | 2.0
CCOC(=O)CCc1c(C)c2ccc(OCc3nn[nH]n3)cc2oc1=O | 3.78* | 0.0 | 1.13 | 6.0% | x | 11.0
c1ccc(CCNc2nc3ccccc3n3nnnc23)cc1 | 2.58* | 0.0 | 1.05 | 7.0% | i | 13.0
CCCNC(=O)N1CCN(c2nc(C(C)C)c3c(c2C#N)CC(C)(C)OC3)CC1 | 1.75 | 4.0 | 1.04 | 9.0% | i | 5.0
COc1ccc(-c2nc(-c3ccncc3)no2)cc1OC | 1.12 | 0.0 | 1.03 | 5.0% | i | 13.0
CCCn1c(SCC(=O)Nc2sc(C)c(C)c2C(=O)OC)nc2c1c(=O)n(C)c(=O)n2C | 1.03 | 11.0 | 1.13 | 7.0% | i | 10.0
COCCOC(=O)C1=C(C)NC2=C(C(=O)CC(C)(C)C2)C1c1cccnc1 (centres undefined) | 3.81* | 11.0 | 1.05 | 11.0% | x | 11.0
Cc1onc(-c2ccccc2Cl)c1C(=O)Nc1cccc(-c2nc3ncccn3c2C)c1 | 5.18* | 0.0 | 1.02 | 6.0% | x | 12.0
COc1ccc(S(=O)(=O)C(C#N)c2nc3ccccc3nc2N2CCCCC2)cc1 (centres undefined) | 1.76 | 12.0 | 1.09 | 11.0% | i | 0.0
CCn1nc(NC(=O)c2cccnc2)c2cc3ccccc3nc21 | 1.19 | 0.0 | 0.99 | 3.0% | i | 0.0
CCOC(=O)c1snc2c(=O)[nH]cnc12 | 3.73* | 4.0 | 1.08 | 7.0% | x | 10.0
CC1CCN(C(=O)c2ccc(C(=O)N3CCC(C)CC3)cc2)CC1 | 1.07 | 4.0 | 0.99 | 1.0% | i | 0.0
CCC(CC)C(=O)NCCNC(=O)C(CC)CC | 1.17 | 12.0 | 1.03 | 7.0% | i | 9.0
CC(=O)Nc1nnc(-c2ccc3c(c2)CCCC3)o1 | 0.81 | 5.0 | 1.03 | 11.0% | i | 10.0
CC(=O)N1CSCC1C(=O)N1CCN(c2ccc(N3CCOCC3)nn2)CC1 (centres undefined) | 2.13* | 10.0 | 0.99 | 12.0% | x | 13.0
